Results taken from the supplement of paper PMC11732987, “Enantioselective OTUD7B fragment discovery through chemoproteomics screening and high-throughput optimisation” (Communications Chemistry, 2025).

Assays:
Assay in all cases: log2 ratio of Biotin-Ahx-Ub-VS probe labelling (fragment/DMSO); higher = less target engagement (more negative = stronger competition), active = hit call of the paper (q ≤ 0.05, log2 ratio ≤ -1)
Conditions in all cases: compound concentration: 200 uM; treatment time: 3 h
ALG13 = target: T1, ALG13 (UniProt Q9NP73)
T1 sequence (whole entry): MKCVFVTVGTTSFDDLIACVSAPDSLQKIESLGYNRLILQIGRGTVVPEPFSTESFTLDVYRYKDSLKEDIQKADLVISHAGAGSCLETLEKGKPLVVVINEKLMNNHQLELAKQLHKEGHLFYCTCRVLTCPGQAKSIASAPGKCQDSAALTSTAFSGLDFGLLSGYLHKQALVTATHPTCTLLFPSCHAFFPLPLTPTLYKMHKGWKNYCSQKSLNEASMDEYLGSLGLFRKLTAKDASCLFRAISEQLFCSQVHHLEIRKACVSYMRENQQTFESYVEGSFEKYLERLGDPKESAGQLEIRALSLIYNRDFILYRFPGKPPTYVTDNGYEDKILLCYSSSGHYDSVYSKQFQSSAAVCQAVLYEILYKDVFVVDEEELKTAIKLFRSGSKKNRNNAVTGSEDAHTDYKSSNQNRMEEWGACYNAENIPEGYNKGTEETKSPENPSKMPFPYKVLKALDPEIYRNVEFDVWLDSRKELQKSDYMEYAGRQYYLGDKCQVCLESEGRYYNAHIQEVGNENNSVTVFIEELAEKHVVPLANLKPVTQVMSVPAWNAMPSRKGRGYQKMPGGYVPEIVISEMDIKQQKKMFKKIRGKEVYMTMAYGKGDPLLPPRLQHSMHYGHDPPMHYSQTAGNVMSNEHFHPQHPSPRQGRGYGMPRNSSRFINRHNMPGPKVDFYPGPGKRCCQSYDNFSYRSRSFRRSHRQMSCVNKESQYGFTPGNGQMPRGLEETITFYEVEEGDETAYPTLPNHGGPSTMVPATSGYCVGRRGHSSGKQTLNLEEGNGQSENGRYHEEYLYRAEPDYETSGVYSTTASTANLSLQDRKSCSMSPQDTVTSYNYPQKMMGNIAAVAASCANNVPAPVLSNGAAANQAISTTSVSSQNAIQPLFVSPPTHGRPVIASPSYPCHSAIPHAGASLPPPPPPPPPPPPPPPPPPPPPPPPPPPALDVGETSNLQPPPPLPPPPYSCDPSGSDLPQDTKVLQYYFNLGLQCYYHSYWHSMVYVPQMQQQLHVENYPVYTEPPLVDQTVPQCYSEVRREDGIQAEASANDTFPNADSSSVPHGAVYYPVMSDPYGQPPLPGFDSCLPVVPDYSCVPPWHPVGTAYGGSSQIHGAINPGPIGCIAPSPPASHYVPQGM
In short: (§1)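 Each value is an average log2 ratio of fragment to vehicle, tested by unpaired t-test. The underlying Spectronaut label-free quantities were global-median-normalised, and only proteins with ≥2 unique peptides were included. Triplicate HEK293T lysate samples (495 µg) were exposed to fragment at 200 µM or vehicle for 3 h, then to Biotin-Ahx-Ub-VS at 0.5 µM final for 1 h, before NeutrAvidin enrichment of labelled DUBs, LysC and trypsin digestion, and diaPASEF LC-MS/MS.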

ATXN3 = ATXN3 (UniProt P54252)
Chain of ATXN3 (P54252 whole entry): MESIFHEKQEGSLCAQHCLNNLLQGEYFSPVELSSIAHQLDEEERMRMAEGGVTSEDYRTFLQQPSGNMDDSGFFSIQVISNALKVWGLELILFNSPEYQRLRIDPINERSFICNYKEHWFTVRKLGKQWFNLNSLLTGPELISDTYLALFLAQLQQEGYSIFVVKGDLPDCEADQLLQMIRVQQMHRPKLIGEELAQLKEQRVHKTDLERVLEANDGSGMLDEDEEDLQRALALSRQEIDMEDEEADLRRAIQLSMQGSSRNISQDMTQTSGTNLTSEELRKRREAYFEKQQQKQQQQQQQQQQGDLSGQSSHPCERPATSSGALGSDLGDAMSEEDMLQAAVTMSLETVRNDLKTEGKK
In short: as §1

BAP1 = target: T2, BAP1 (UniProt Q92560)
T2 sequence (whole entry): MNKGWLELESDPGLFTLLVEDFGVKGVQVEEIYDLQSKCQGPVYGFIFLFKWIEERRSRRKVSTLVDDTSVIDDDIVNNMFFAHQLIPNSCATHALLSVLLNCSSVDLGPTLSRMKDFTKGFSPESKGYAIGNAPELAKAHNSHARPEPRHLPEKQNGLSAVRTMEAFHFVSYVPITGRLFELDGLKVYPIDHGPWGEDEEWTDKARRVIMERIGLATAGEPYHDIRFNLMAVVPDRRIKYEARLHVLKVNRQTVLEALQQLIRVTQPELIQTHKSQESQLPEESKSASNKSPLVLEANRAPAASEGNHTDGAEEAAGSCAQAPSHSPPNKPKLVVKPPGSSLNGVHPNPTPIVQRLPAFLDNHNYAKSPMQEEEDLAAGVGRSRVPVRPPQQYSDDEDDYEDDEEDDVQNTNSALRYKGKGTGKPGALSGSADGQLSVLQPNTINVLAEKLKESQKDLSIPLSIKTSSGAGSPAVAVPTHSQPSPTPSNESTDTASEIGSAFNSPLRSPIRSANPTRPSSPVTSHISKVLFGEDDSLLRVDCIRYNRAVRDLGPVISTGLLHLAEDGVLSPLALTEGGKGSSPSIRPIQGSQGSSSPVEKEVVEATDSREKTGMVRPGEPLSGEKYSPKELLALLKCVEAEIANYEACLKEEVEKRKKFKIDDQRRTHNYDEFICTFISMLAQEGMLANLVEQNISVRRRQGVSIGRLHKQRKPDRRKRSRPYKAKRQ
In short: as §1

EIF3F = EIF3F (UniProt O00303)
Chain of EIF3F (O00303 whole entry): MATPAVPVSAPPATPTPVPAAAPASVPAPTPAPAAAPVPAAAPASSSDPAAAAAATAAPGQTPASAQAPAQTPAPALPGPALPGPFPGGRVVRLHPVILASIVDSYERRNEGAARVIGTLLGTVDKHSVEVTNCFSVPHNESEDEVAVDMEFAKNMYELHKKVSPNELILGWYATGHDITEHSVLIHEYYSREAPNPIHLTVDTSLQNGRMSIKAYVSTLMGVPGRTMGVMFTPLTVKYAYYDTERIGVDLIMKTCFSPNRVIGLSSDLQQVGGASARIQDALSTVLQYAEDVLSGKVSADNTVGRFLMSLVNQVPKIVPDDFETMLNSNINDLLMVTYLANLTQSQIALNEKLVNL
In short: as §1

EIF3H = EIF3H (UniProt O15372)
Chain of EIF3H (O15372 whole entry): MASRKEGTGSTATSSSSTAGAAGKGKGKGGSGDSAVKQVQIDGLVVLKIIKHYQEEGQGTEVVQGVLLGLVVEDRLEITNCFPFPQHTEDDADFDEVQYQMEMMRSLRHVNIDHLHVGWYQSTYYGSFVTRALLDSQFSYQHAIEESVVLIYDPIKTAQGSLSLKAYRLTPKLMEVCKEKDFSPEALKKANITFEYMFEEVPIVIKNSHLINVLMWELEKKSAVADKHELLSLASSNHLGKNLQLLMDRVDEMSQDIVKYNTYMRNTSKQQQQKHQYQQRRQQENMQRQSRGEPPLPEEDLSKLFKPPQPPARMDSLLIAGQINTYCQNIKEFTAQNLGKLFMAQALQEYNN
In short: as §1

FAM105A = target: T3, FAM105A (UniProt Q9NUU6)
T3 sequence (whole entry): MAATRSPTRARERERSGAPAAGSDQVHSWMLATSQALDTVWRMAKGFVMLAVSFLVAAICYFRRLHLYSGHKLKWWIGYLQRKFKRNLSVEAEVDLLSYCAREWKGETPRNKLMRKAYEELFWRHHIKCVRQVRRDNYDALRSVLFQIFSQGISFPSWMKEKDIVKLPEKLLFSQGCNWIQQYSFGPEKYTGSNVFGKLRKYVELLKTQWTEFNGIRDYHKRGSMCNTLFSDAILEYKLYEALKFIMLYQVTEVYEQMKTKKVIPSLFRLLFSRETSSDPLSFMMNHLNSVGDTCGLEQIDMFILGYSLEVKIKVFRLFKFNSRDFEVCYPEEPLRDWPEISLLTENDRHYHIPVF
In short: as §1

OTUB1 = OTUB1 (UniProt Q96FW1)
Chain of OTUB1 (Q96FW1 whole entry): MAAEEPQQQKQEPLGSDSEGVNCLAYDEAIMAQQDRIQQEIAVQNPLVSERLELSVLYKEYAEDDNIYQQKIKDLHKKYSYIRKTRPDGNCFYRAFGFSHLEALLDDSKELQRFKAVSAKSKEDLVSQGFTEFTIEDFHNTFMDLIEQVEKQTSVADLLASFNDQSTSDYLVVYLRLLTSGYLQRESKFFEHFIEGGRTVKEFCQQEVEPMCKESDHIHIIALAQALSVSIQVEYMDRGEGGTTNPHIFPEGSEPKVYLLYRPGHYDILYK
In short: as §1

OTUD4 = target: T4, OTUD4 (UniProt Q01804)
T4 sequence (whole entry): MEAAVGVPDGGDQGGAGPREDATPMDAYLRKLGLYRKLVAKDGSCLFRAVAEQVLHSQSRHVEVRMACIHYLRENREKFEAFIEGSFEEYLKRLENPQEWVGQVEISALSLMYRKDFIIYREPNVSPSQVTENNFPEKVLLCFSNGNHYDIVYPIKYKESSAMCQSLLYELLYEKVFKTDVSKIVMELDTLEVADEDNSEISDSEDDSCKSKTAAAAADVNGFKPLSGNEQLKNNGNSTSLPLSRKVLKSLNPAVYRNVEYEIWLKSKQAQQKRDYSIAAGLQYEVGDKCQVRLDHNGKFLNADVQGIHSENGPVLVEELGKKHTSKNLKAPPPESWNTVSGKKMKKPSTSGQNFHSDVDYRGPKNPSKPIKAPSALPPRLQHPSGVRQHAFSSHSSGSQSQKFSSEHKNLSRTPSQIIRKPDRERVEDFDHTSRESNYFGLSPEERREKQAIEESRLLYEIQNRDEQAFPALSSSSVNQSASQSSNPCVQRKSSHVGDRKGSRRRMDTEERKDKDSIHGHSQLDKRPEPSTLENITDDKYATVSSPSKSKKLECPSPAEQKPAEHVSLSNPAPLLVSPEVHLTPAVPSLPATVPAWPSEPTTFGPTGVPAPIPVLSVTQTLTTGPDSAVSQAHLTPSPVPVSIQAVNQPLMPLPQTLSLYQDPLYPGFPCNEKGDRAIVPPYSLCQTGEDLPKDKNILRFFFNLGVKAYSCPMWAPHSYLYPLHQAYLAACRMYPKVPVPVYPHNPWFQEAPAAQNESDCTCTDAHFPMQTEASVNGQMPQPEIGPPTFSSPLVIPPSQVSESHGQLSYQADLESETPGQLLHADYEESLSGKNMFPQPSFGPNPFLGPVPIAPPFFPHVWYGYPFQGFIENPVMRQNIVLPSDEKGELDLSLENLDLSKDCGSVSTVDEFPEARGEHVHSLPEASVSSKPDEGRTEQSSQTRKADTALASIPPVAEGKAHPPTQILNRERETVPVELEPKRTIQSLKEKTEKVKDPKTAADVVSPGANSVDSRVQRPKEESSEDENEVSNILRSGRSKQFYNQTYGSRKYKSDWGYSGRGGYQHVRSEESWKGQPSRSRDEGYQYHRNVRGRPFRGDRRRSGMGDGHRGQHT
In short: as §1

OTUD5 = target: T5, OTUD5 (UniProt Q96G74)
T5 sequence (whole entry): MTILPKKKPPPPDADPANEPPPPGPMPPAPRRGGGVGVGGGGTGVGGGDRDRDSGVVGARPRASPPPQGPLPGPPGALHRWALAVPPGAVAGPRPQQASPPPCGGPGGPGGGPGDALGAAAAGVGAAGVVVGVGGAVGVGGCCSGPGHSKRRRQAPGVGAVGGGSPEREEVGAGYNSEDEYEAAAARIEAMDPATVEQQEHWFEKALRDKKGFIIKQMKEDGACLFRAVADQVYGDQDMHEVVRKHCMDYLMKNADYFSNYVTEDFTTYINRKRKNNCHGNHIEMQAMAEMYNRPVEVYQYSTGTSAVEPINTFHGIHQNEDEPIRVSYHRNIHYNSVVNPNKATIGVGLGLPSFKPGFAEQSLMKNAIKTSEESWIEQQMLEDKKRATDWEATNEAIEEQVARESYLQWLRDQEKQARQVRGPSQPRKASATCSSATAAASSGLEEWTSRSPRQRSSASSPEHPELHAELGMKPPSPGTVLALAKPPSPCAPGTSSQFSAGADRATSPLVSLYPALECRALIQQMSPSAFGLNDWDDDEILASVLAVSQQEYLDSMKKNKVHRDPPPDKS
In short: as §1

Measured: log2 ratio of Biotin-Ahx-Ub-VS probe labelling

O=C(CCl)N1c2ccccc2NC(=O)C12CCCC2
inactive: ALG13 -0.0909 | ATXN3 -0.311 | BAP1 -0.609 | EIF3F -0.0311 | EIF3H 0.277 | FAM105A 0.141 | OTUB1 -0.478 | OTUD4 -0.196 | OTUD5 -0.711
